Test [1] is described as follows: qHTS for compounds that reverse cellular toxicity of Amyloid beta (A-beta) peptide in yeast: LOPAC Validation Assay (AID 720559; active means well fitted curve in the direction sought with a large enough effect; an effect the other way counts as inactive or inconclusive;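 further: plate controls were DMSO for no effect and equimolar ferric chloride plus clioquinol rescue for full effect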). Put shortly: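 Activity is expressed relative to DMSO and an equimolar ferric chloride/clioquinol mix. Compounds were pinned into medium with A-beta-expressing yeast, grown 48 hr at 30 C, then read by absorbance at 600 nm.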
Background: qHTS replaces the single test concentration by a dilution series.

A short description of test [2]: qHTS for Activators of Parkin Expression: LOPAC Validation Assay (NLuc Reporter) (AID 720572; active means well fitted curve in the direction sought with a large enough effect; an effect the other way counts as inactive or inconclusive). Put shortly: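 NLuc signal, read 10 min after reagent and following a prior FLuc read, is normalized to DMSO (0) and positive controls (100%). Cells: neuronal Parkin-promoter coincidence reporter line; compounds tested 7-point, 24 h, 37 C, 5% CO2.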
Test [3] in a line: qHTS for Activators of Parkin Expression: LOPAC Validation Assay (FLuc Reporter) (AID 720573; active means well fitted curve in the direction sought with a large enough effect; an effect the other way counts as inactive or inconclusive). The essentials: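 A neuronal cell line harbouring FLuc and NLuc reporters behind the Parkin promoter was exposed to compounds for 24 h. Firefly luciferase signal, measured after 10 min with detection reagent, was scaled to DMSO and positive-control wells.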
For test [4], the target named is Arylsulfatase A (Homo sapiens) (UniProt P15289). The test is described as follows: qHTS screen for enhancers of Arylsulfatase A (ASA1): LOPAC Validation Assay (AID 720538; active means well fitted curve in the direction sought with a large enough effect; an effect the other way counts as inactive or inconclusive; further: 0% is about no effect). The essentials:
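First, ASA-I179S fibroblasts from an MLD patient adhered for 6 hrs. Next, compounds were added for 48h. Then pNCS substrate (0.5mM final) with lysis buffer reacted 14h at room temperature before NaOH stop and fluorescence measurement.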

Test [5] can be described thus: qHTS for small molecule inhibitors of Yes1 kinase: Counter Assay (AID 686950; active means well fitted curve in the direction sought with a large enough effect; an effect the other way counts as inactive or inconclusive;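 further: no kinase present so only ADP-Glo detection of a fixed ADP amount is tested; luminescence from ADP-Glo reporting ADP in a fixed ATP and ADP mixture; series mostly up to about 77 µM; 0% = DMSO wells with ATP plus ADP and -100% = ATP-only wells without ADP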). The essentials: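 No kinase present; 0.08 mM ATP + 0.02 mM ADP in 50 mM Tris pH 7.5, 10 mM MgCl2, 150 mM NaCl, 1 mM DTT; 20 min compound preincubation, 60 min RT, ADP-Glo luminescence, normalized to ATP/ADP (max) and ATP-only (min).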
Test [6] in a line: qHTS assay for small molecule agonists of the antioxidant response element (ARE) signaling pathway measured by Nrf2-dependant transcriptional activity (AID 720636).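 Further: HepG2 cells with an ARE-driven luciferase reporter; % of control where 0% means no effect.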 The essentials: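 First, ARE-luc HepG2 cells attached for 6 hr at 37 C in 1% dialyzed FBS medium. Next, compound or DMSO was added and incubated 16 hr. Finally, ONE-Glo reagent was added and luminescence measured after 30 min.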

Test [7] is described as follows: qHTS assay for small molecule agonists of the antioxidant response element (ARE) signaling pathway measured by Nrf2-dependant transcriptional activity - cell viability counter screen (AID 720653). Further: on the % scale 0 is the no-effect control and ±100 the full control effect. The conditions noted are these: ARE-bla HepG2 viability, CellTiter-Glo ATP luminescence, 16 h; active compounds read low. Put shortly:
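ARE-bla HepG2 cells treated with compounds for 16 h at 37C; this counter screen measures viability as intracellular ATP by CellTiter-Glo luminescence after 30 min at room temperature.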

The target in test [8] is Nuclear receptor ROR-gamma (Homo sapiens) (UniProt P51449). The test is described as follows: qHTS assay for small molecule antagonists of the retinoid-related orphan receptor gamma (ROR-gamma) signaling pathway (AID 651802; active means well fitted curve in the direction sought with a large enough effect; an effect the other way counts as inactive or inconclusive;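 further: luciferase reporter luminescence driven by ROR response element; series mostly up to about 92 µM; on the % scale 0 is the no-effect control and ±100 the full control effect; nearly all actives have a fitted effect of over 60% in size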). Put shortly: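 Luminescence (One-Glo, 30 min RT) measured 16 h after compound addition and doxycycline induction at 37C. Reporter: RORE-luciferase under TET-inducible ROR-gamma in CHO cells.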
Chain of Nuclear receptor ROR-gamma (Homo sapiens) (P51449 whole entry, looked up): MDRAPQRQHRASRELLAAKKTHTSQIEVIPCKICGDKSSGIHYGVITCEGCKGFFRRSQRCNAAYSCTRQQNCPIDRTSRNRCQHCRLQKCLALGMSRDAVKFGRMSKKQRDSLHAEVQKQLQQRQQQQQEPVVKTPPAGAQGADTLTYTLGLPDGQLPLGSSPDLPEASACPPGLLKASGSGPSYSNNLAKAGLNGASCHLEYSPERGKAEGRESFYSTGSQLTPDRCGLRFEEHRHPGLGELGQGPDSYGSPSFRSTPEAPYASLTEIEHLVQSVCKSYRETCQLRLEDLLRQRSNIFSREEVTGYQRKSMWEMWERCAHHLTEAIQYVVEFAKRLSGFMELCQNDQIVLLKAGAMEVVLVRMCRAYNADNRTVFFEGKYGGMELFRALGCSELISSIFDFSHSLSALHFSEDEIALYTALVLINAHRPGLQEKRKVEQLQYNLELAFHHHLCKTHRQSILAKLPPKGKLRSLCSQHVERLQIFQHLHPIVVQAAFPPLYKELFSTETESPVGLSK

Test [9] is described as follows: qHTS assay for small molecule antagonists of the retinoid-related orphan receptor gamma (ROR-gamma) signaling pathway - cell viability counter screen (AID 720652).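 Further: series mostly up to about 92 µM; compound exposure lasted 16 hr before ATP read; on the % scale 0 is the no-effect control and ±100 the full control effect.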 Put shortly: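 Cytotoxicity counter screen: intracellular ATP (CellTiter-Glo luminescence) measured in the doxycycline-induced CHO RORE-luciferase reporter line after 16 hr compound exposure at 37 C, 5% CO2.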

Test [10] deals with Tyrosine-protein kinase Yes (Homo sapiens) (UniProt P07947). The test can be described thus: qHTS for small molecule inhibitors of Yes1 kinase: Primary Screen (AID 686947; active means well fitted curve in the direction sought with a large enough effect; an effect the other way counts as inactive or inconclusive;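 further: plate controls were DMSO with enzyme for no effect and no-enzyme DMSO wells for full effect; nearly all actives have a fitted effect of over 60% in size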). Put shortly:
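ADP-Glo luminescence reports ADP formed by 4 nM Yes1 phosphorylating poly(E4Y) (0.3 mg/mL) with 0.1 mM ATP for 60 min at room temperature, following 20 min compound preincubation; normalised between DMSO wells with and without enzyme.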

SMILES strings stand for the structures. Where “and” joins values, the source holds several entries; their conditions need not be identical. Equal values may be shown once. A number with no mark means an inactive call. Inconclusive results are not listed. Calls of active or inactive are those of the source. Unless noted, the call rests on the fitted dose curve; in most records, active means well fitted curve in the direction sought with a large enough effect in the repeat runs; inconclusive means weak or mixed curves; inactive means no such curve, though single readings can be large; an effect the other way counts as inactive or inconclusive.

Chain of Tyrosine-protein kinase Yes (Homo sapiens) (P07947 whole entry, looked up): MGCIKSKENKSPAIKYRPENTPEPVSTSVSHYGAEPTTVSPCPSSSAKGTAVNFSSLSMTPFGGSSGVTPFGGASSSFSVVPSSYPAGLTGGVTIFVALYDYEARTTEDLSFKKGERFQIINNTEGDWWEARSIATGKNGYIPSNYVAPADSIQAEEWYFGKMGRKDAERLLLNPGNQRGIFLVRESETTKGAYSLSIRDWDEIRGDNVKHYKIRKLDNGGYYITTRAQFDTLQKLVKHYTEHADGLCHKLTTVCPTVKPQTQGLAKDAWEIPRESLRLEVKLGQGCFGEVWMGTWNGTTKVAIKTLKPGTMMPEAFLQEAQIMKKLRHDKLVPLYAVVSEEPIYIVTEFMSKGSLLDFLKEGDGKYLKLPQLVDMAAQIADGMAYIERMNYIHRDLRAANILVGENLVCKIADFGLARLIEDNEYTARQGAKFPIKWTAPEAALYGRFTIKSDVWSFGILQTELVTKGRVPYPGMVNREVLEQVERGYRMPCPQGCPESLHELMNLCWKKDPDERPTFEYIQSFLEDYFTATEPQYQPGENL
Chain of Arylsulfatase A (Homo sapiens) (P15289 whole entry, looked up): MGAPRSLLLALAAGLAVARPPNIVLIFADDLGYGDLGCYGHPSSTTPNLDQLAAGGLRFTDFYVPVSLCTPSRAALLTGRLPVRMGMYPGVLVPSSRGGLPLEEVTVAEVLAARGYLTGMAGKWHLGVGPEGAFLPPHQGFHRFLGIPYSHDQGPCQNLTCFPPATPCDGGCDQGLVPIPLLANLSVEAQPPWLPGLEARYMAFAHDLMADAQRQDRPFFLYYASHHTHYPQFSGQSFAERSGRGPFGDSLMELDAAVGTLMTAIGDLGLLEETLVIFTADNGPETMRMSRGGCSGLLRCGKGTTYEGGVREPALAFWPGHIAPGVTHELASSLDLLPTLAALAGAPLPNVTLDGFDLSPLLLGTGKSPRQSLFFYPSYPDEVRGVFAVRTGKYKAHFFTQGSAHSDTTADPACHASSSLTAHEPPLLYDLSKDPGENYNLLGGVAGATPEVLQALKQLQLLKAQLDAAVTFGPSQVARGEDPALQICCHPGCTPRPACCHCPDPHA

Turning to `NCCCC(=O)O`, the compound was classed as inactive in test [1], in test [2] and in test [3].
In the case of `CN[C@H]1CC[C@@H](c2ccc(Cl)c(Cl)c2)c2ccccc21`, the outcome in [4], in test [1], in test [2] and in test [3] was inactive.
Take `COc1cc(O)c2c(c1)/C=C/C[C@H](O)[C@H](O)C(=O)/C=C\C[C@H](C)OC2=O`: the result in test [5] was inactive.
Take `O=S(=O)(c1ccccc1)N(CC(F)(F)F)c1ccc(C(O)(C(F)(F)F)C(F)(F)F)cc1`: in [6], the compound was classed as inactive. Besides, the max response in [7] was -21.3%.
Turning to `C=Cc1ccccc1`, the compound was classed as inactive in test [8], in [6] and in test [9]. In addition, the max response in test [7] is 5.41% and 3.34%.
With `CCCCCCCCCC(=O)O`, the compound was called inactive in test [6] and in test [9]. Besides, in [7], the max response is -4.59% and -4.9%.
Regarding `O=C(O)CC(O)(CC(=O)O)C(=O)O`, the result in test [8] and in [9] was inactive. In addition, the max response in test [7] is 1.31% and -9.81% and -4.69%.
As to `CC(=O)S[C@@H]1CC2=CC(=O)CC[C@]2(C)[C@H]2CC[C@@]3(C)[C@@H](CC[C@@]34CCC(=O)O4)[C@H]12`, the outcome in [6] was inactive. In test [7], the max response was -12%.
As to `CN(C)Cc1ccccc1`, the compound was called inactive in [8], in test [6] and in test [9]. The max response in test [7] was -3.95%.
Regarding `CCCCCCCC/C=C\CCCCCCCC(=O)OC[C@@H](O)[C@H]1OC[C@H](O)[C@H]1O`, in [6], the compound was classed as inactive. For the same compound, the max response in [7] was 4.25%.
As for `COc1cc(F)c(F)c(Nc2ccc(I)cc2F)c1NS(=O)(=O)C1(CC(O)CO)CC1` (centres undefined), the result in [10] and in test [5] was inactive.
With `COC(C)=O`, the compound was classed as inactive in [8], in test [6] and in [9]. The max response in test [7] is 11.2%.
